Holding throughout (assay): PBM binding z-score (relative to random genomic background probes); higher = stronger binding; sequences stand for … in GC…GCGATTGACAGCGTAGAATGAAGG
In test [1] the test system is FXR:RXRa (NR concentration 270 nM, RXRa partner concentration 90 nM). An outline of the steps:
(§1)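 The probes on custom Agilent 4×180K protein-binding microarrays were double-stranded, with 34-nt variable regions bearing direct-repeat seeds, single-nucleotide variants, half-site ablations and random human genomic background sequences. Incubation lasted 1 h with ligand-free nuclear receptor dimers in PBS pH 7.4, 2% milk, 0.02% Triton X-100, 1 mM DTT, 0.2 mg/mL BSA and 0.4 mg/ml salmon testes DNA. Antibodies against each partner (one per run) detected bound dimers, and fluorescence scans were regression-normalized. Binding z-scores take the random background probes as reference.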

Test [2] concerns LXRa:RXRa (NR concentration 270 nM, RXRa partner concentration 90 nM). The procedure, abridged:
as §1

The subject of test [3] is LXRa homodimer (NR concentration 270 nM). An outline of the steps: as §1
For test [4], the system named is LXRb:RXRa (NR concentration 270 nM, RXRa partner concentration 90 nM). The procedure, abridged:
as §1

The test system of test [5] is LXRb homodimer (NR concentration 270 nM). The procedure, abridged:
as §1

Test [6] concerns PPARa:RXRa (NR concentration 270 nM, RXRa partner concentration 90 nM). The procedure, abridged: as §1
For test [7], the system named is PPARg:RXRa (NR concentration 180 nM, RXRa partner concentration 90 nM). An outline of the steps:
as §1

For test [8], the system named is PPARg:RXRa 270nM:90nM, anti-RXR (NR concentration 270 nM, RXRa partner concentration 90 nM). An outline of the steps: as §1
Test [9] deals with PPARg:RXRa 30nM:10nM, anti-RXR (NR concentration 30 nM, RXRa partner concentration 10 nM). An outline of the steps: as §1
The test system of test [10] is PPARg:RXRa 90nM:30nM, anti-RXR (NR concentration 90 nM, RXRa partner concentration 30 nM). An outline of the steps: as §1
Test [11] concerns PPARg:RXRa DBDmut IVT, anti-RXR (DBD mutation: RXRa K156A/R161A, NR concentration 270 nM, RXRa partner concentration 90 nM). The procedure, abridged:
as §1

The test system of test [12] is PPARg:RXRa IVT, anti-PPARg (NR concentration 270 nM, RXRa partner concentration 90 nM). An outline of the steps: as §1
Test [13] deals with PPARg DBDmut:RXRa IVT, anti-PPARg (DBD mutation: PPARg1 K132A/R137A, NR concentration 270 nM, RXRa partner concentration 90 nM). An outline of the steps:
as §1

The test system of test [14] is PPARg DBDmut IVT, anti-PPARg (DBD mutation: PPARg1 K132A/R137A, NR concentration 270 nM). The procedure, abridged:
as §1

Test [15] relates to PPARg homodimer (NR concentration 180 nM). The procedure, abridged:
as §1

Test [16] deals with PXR:RXRa (NR concentration 270 nM, RXRa partner concentration 90 nM). The procedure, abridged: as §1
For test [17], the system named is PXR homodimer (NR concentration 270 nM). An outline of the steps:
as §1

Test [18] has as its system RARa:RXR (NR concentration 270 nM, RXRa partner concentration 90 nM). An outline of the steps: as §1
In test [19] the test system is RARa homodimer (NR concentration 270 nM). The procedure, abridged: as §1
The subject of test [20] is RARb:RXRa (NR concentration 270 nM, RXRa partner concentration 90 nM). An outline of the steps:
as §1

As to AGAATGAGGTTATTAAGATCAGGGGATTGCGGTC, the PBM binding z-score in test [1] was 1.52; in test [2], 1.31; in test [3], 0.0189; in test [4], 1.18; in [5], -0.0318; in [6] it was 2.51. Also, the PBM binding z-score in [7] stood at 1.47; in test [8], 1.87; in test [9] it was 0.612; in test [10], 1.08; in test [11], 2.94; in test [12], 2.52. Besides, the PBM binding z-score was 0.849 in test [13]; 0.535 in [14]; 0.326 in [15]; 1.14 in [16]; 0.713 in test [17]; 1.15 in test [18]. Moreover, the PBM binding z-score in [19] amounted to 0.826; in [20], 1.34.

In the case of CCGACTGGGGCAGAGAGGTTACCATACCATCCGG, the PBM binding z-score in test [1] is -0.137; in test [2], 0.273; in test [3], -0.349; in test [4], 0.271; in [5], -1.44; in [6], 1.48. Further, the PBM binding z-score in test [7] was 1.35; in [8], 1.6; in test [9], -0.221; in test [10], 0.899; in test [11], 2.02; in [12], 1.91. Moreover, the PBM binding z-score in test [13] was -0.515; in [14], -1.59; in test [15], 0.15; in test [16] it was 0.359; in test [17], -0.131; in [18], 0.845. Also, the PBM binding z-score in [19] is 0.129; in test [20], 1.24.

Turning to CGAACTCGGTCATCCAGGACAGTGAATACATTGA, the PBM binding z-score is 1.39 in test [1]; 0.744 in test [2]; 0.283 in test [3]; 0.275 in [4]; -0.494 in test [5]; 0.964 in test [6]. The PBM binding z-score in test [7] came out at 1.14; in test [8], 0.895; in [9] it was 0.134; in [10], 0.455; in [11], 3.58; in test [12] it was 2.52. The PBM binding z-score in test [13] was 0.285; in test [14] it was 0.0941; in test [15], 0.363; in test [16], 0.205; in test [17] it was -0.0652; in test [18], 0.856. For the same sequence, the PBM binding z-score turned out to be 0.205 in [19] and 2.31 in test [20].

For GCTAGTTGGTCAGTAAAAGGTCCCACACCGGTCG, the PBM binding z-score is -0.338 in test [1]; -0.272 in test [2]; -0.431 in test [3]; -0.485 in test [4]; -0.39 in test [5]; -0.0763 in [6]. Also, the PBM binding z-score was -0.0473 in test [7]; 0.383 in test [8]; -0.539 in test [9]; -0.225 in [10]; 0.066 in test [11]; 0.0788 in test [12]. In addition, the PBM binding z-score in test [13] is -0.0613; in [14] it was -0.438; in test [15], 0.327; in test [16], -0.35; in test [17] it was -0.579; in test [18], 0.0824. The PBM binding z-score came out at 0.292 in [19] and 0.845 in test [20].

For the sequence CGTCCAAGTTCAGAGAGGTCAGTGAATGCCGAGT, the PBM binding z-score in test [1] was determined as 3.32; in [2], 3.64; in test [3], 3.27; in test [4], 3.1; in test [5] it was 0.431; in [6] it was 3.19. The PBM binding z-score is 0.531 in test [7]; 1.5 in test [8]; -0.176 in test [9]; 0.671 in [10]; 0.453 in test [11]; 0.71 in test [12]. The PBM binding z-score in test [13] is -0.268; in test [14], -0.219; in [15] it was 4.09; in test [16] it was 6.4; in test [17] it was 13; in [18] it was 3.9. The values for the PBM binding z-score in test [19] and in test [20] were 1.51 and 4.09, respectively.

Regarding ACAGACAGGTCAGTGAAGGTAACTCAGCTGGACG, the PBM binding z-score in test [1] is 2.55; in test [2], 1.83; in [3] it was -0.374; in [4], 1.07; in test [5] it was -0.266; in test [6], 2.47. Besides, the PBM binding z-score in test [7] was 1.18; in [8], 1.05; in [9], -0.166; in test [10], 0.444; in test [11], 0.901; in test [12], 1.22. In addition, the PBM binding z-score in test [13] is -0.0695; in test [14], -0.218; in [15], 0.397; in test [16] it was 1.57; in test [17], -0.149; in test [18] it was 1.78. Further, the PBM binding z-score in [19] stood at 0.123; in test [20] it was 3.51.

For TGTCAAAGTTCGAAGGTAACGTAAGTATCCACAC, the PBM binding z-score was 1.54 in test [1]; 1.56 in [2]; 0.166 in [3]; 1.27 in test [4]; -0.175 in test [5]; 2.58 in test [6]. Also, the PBM binding z-score in [7] is 4.57; in test [8], 5; in [9], 2.28; in [10], 4.19; in test [11] it was -0.516; in [12] it was 2.26. In addition, the PBM binding z-score worked out at 1.29 in [13]; 0.86 in test [14]; 0.387 in [15]; 1.64 in test [16]; 0.292 in test [17]; 2.13 in test [18]. Also, the PBM binding z-score is 0.23 in [19] and 2.34 in [20].

The record behind these values is the supplement of paper PMC6555819.
